# FMDV inh: High Throughput Screening for Foot and Mouth Disease Virus Antivirals; Potency, µM (doses to about 57.9 µM), without a hit: at the highest dose activity change, negative = inhibition, actives largely listed as inhibitors; AID 1159524, 2015; hit rate 1.2% among 410,000; FMDV antiviral cell-based qHTS; calls by dose curve; tested in HEK293T cells; further: read-out not given here; potency means the concentration at half of the fitted maximal effect; nearly all actives have a fitted effect of over 45% in size
# HCMV inh: qHTS Assay for inhibitors of the human cytomegalovirus (HCMV); HFF cells, HCMV-luciferase reporter, 72 h; hits give low values; activity change, negative = inhibition, % at 57.5 µM; hit rate 4.5% among 410,000; in the data active means activity change below about -60%; inconclusive means no clear call, values can overlap the other calls; inactive means above about -39%
#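 Luciferase read-out from HCMV-luciferase-infected HFFs (MOI 1 PFU/cell) 72 h post infection at 37C; compounds added after 16 h cell attachment; activity normalized between buffer-only basal and Salinomycin (10uM) inhibitor controls.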
# VACV Venus inh: qHTS for Stage-Specific Inhibitors of Vaccinia Orthopoxvirus: Venus Reporter Primary qHTS; Vaccinia virus Venus reporter expression, fluorescence; AID 720580, 2013; hit rate 0.46% among 330,000; Potency, µM (top dose mostly 36.5 µM), without a hit: top-dose activity change, negative = inhibition, most hits filed as inhibitors; calls by dose curve; tested in A549 cells; further: potency means the concentration at half of the fitted maximal effect; nearly all actives have a fitted effect of over 30% in size
# Vaccinia mCherry: qHTS for Stage-Specific Inhibitors of Vaccinia Orthopoxvirus: mCherry Reporter Primary qHTS; hit rate 0.63% among 310,000; AID 720579, 2013; Vaccinia virus mCherry reporter infection, fluorescence; Potency, µM (doses to about 36.5 µM), inactives show at the highest dose activity change, negative = inhibition, usual class: inhibitors; calls by dose curve; tested in A549 cells; further: potency means the concentration at half of the fitted maximal effect; nearly all actives have a fitted effect of over 35% in size
# Marburg entry inh: qHTS for inhibitors of binding or entry into cells for Marburg Virus; Potency, µM (top dose mostly 37.8 µM), for inactives: top-dose activity change, negative = inhibition, most hits filed as inhibitors; Marburg virus pseudotyped entry inhibition, cell reporter; hit rate 1.8% among 300,000; AID 540276, 2011; calls by dose curve; tested in HEK293 cells; further: potency means the concentration at half of the fitted maximal effect
# Lassa entry inh: qHTS for Inhibitors of binding or entry into cells for Lassa Virus | hit rate 1.2% among 300,000 | Potency, µM (titrated, usually from 37.9 µM), for inactives: at the top dose activity change, negative = inhibition, usual class: inhibitors | Lassa virus pseudotype entry inhibition, cell reporter; calls by dose curve; tested in HEK293 cells; further: potency means the concentration at half of the fitted maximal effect; nearly all actives have a fitted effect of over 50% in size
# * = called active by the depositor; i = inactive; ? = inconclusive; . = no result shown; + = active, no number; [ ] = remark or other dose. A selection: hits, their analogues and other compounds. The true share with any hit is near 6.5%. On the % scale 0 is the no-effect control and ±100 the full control effect.
SMILES,FMDV inh,HCMV inh,VACV Venus inh,Vaccinia mCherry,Marburg entry inh,Lassa entry inh
Cc1ccc(Cl)cc1N1CCN(Cc2nc3c(c(=O)[nH]c(=O)n3C)n2Cc2ccccc2F)CC1,?,-77*,?,?,.,.
CCc1nc2sc3c(c2c(=O)n1NC(=O)CCl)CCCC3,?,-74*,.,.,-25%,2%
CCCn1c(CC)nc([N+](=O)[O-])c1S(=O)(=O)c1ccccc1,13µM*,33,.,.,?,?
Cc1cc(NC(=O)CSCC(=O)Nc2ccc(C)c(C)c2)no1,-16%,+,.,.,.,.
CC1(Cc2ccc3c(c2)OCO3)C(=O)Nc2ccc(-c3cccc(C(F)(F)F)c3)cc21 (stereo unspecified),-27%,-8,?,-16%,.,.
Cc1ccc(Cl)cc1NC(=O)c1cc2ccccc2cc1O,?,-100*,.,.,.,.
O=C(CC(c1ccccc1)c1cc(Br)ccc1O)NCC1(c2ccccc2)CCCC1 (stereo unspecified),?,-105*,-23%,-20%,?,?
COc1ccc(-c2cc(-c3cccs3)c(C#N)c(SCC(=O)NCc3ccco3)n2)cc1,18%,.,.,.,0.46µM*,?
COc1cc2c(ccc3c4cc(OC)c(OC)cc4c[n+](C)c23)cc1O,10%,-100*,-9%,-15%,?,-25%
Cc1cccc(Cn2c(CN3CCC(C(=O)NCCc4ccccc4)CC3)cc3ccccc32)c1,-15%,14,-20%,-26%,.,?
O=C(C=Cc1ccccc1Cl)c1ccccc1,15%,-24,-4%,-8%,?,1%[46.1 µM]
CCOC(=O)C1(C)C=C(Nc2cccc(C(=O)O)c2)C(=O)N1c1ccccc1 (stereo unspecified),51%,51,-1%,-10%,?,9%[46.1 µM]
CCOC(=O)CC(=O)Nc1ncnc2c1C(c1ccccc1)c1c(ccc3ccccc13)O2 (stereo unspecified),?,15,.,.,.,.
CCc1ccc(N2C(=O)CSC23C(=O)N(Cc2cccc(OC)c2)c2ccccc23)cc1 (stereo unspecified),-19%,-12,-4%,-13%,.,-1%[46.1 µM]
Cc1ccc(S(=O)(=O)N2CCOCC2)cc1C(=O)O,6%,3,.,.,-2%,-12%
Cc1cc(C)cc(NC(=O)[C@H](NC(=O)[C@@H]2Cc3ccccc3CN2)c2ccccc2)c1,-16%,.,-11%,-20%,1.4µM*,30%[46.1 µM]
O=C(NCCN1CCOCC1)c1ccccc1N1C(=O)[C@@H]2Cc3c([nH]c4ccccc34)C(c3ccc(F)cc3)N2C1=O (stereo partly specified),-19%,-75*,2%,-9%,.,.
O=C(Nc1ccc(OC(F)F)cc1)Nc1cccc(C(F)(F)F)c1,0%,-80*,?,-25%,?,?
COc1ccccc1N1CCN(C(=O)CN2C(=O)c3cccc4cccc(c34)C2=O)CC1,?,-3,-2%,-16%,?,?
C[C@H]1[C@@H](NC(=O)Nc2ccc(F)cc2)CC[C@@]23CCCN2C(=O)CCC[C@@H]13,.,11,.,.,.,.
Cc1c(Cl)cccc1NS(=O)(=O)c1ccc(NS(=O)(=O)c2ccc3c(c2)OCCO3)cc1,3%,-106*,-6%,3%,1%[46.1 µM],-11%[46.1 µM]
Cc1ccc(CNC(=O)Cn2c3ncccc3c(=O)n2-c2ccc(C)cc2)cc1,0%,17,-7%,-16%,.,20%[46.1 µM]
CCOC(=O)c1ccc(NC(=O)OC[C@@H]2CSCCS(=O)(=O)N2)cc1,.,-14,.,.,.,.
CCOC(=O)CC1(CCc2ccccc2)Oc2ccccc2N1S(=O)(=O)c1ccc(C)cc1 (stereo unspecified),0%,?,0%,-27%,.,.
CC1CCCN(c2ccc([N+](=O)[O-])cc2C(=O)c2ccccc2)C1 (stereo unspecified),?,-74*,.,.,?,?
COc1ccc(O)c(/C=N/NC(=S)Nc2cccnc2)c1,10%,0,?,11µM*,.,.
Cc1ccc2cc(C)c(NCCO)nc2c1,-8%,-60*,?,.,?,16%
CCN(CC)c1ccc(/C=N/NC(=O)c2ccc3nc[nH]c3c2)c(O)c1,2%,.,?,11µM*,?,?

# Screens (PubChem)
